# POLB inh – DNA polymerase beta (human) inhibition | 1.3% of 340,000 active | AID 485314 | Pol beta primer extension/strand displacement, fluorescence kinetic | P06746 | Potency, µM (titrated, usually from 114 µM), without a hit: at the highest dose activity change, negative = inhibition, actives largely listed as inhibitors; also: % is scaled to controls: 0 for no effect and ±100 for the full control effect
#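 Preincubation: enzyme (10 nM) with compound, 15 min, RT. Reaction: substrate added to 50 nM final. Reads: 0 and 10 min. Analysis: normalized, Hill fit.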
# POLH inh – inhibitors of human DNA polymerase eta | recombinant Pol eta, fluorescent DNA replication assay | Potency, µM (doses to about 114 µM), for inactives: at the highest dose activity change, negative = inhibition, most hits filed as inhibitors | 1.2% of 390,000 active; also: % is scaled to controls: 0 for no effect and ±100 for the full control effect
#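 Pol eta at 10 nM preincubated with compounds 15 min at room temperature; reaction started with fluorescent substrate (50 nM final) and read kinetically at 0 and 10 min.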
# Pol kappa inh – DNA polymerase kappa (human) inhibition; Q9UBT6; purified Pol kappa, fluorescent DNA synthesis assay, 10 min; Potency, µM (titrated, usually from 107 µM), for the others: at the highest dose activity, negative = inhibition, most hits filed as inhibitors; 0.53% of 400,000 active; also: % is scaled to controls: 0 for no effect and ±100 for the full control effect
#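 Pol kappa 10 nM + cpd, 15 min RT; start w/ substrate 50 nM final; fluorescence kinetic read, 0 and 10 min. Neg ctrl: buffer, no enzyme.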
# APEX1 inh – APE1 (human) endonuclease inhibition; Potency, µM (highest dose often 65.8 µM), without a hit: top-dose activity change, negative = inhibition, hits mostly inhibitors; 0.35% of 350,000 active; recombinant APE1, TAMRA/BHQ-2 abasic DNA cleavage fluorescence;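 also: plate controls were vehicle for no effect and reference inhibitor for full effect; nearly all actives have a fitted effect of over 55% in size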
#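 Kinetic fluorescence read (525 ex/598 em nm, three reads 60 s apart) of AP-site incision; signal = third minus first read. Enzyme 0.75 nM, dual-labelled THF duplex 50 nM, compound preincubation 15 min RT.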
# POLI inh – blocks human DNA polymerase iota activity. AID 588590. 1% of 390,000 active. Q9UNA4. Pol iota fluorescent replication assay, 10 min. Potency, µM (top dose mostly 115 µM), for the others: at the highest dose activity, negative = inhibition, most hits filed as inhibitors
#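 Pol iota at 10 nM preincubated 15 min with compounds at room temperature; reaction started with fluorescent substrate, 50 nM final. Fluorescence read kinetically at 0 and 10 min; buffer-only wells as negative control.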
# GLS inh – inhibitors of human glutaminase (GLS); O94925; GLS enzymatic activity, qHTS titration; Potency, µM (top dose mostly 45.5 µM), without a hit: at the highest dose activity change, negative = inhibition, most hits filed as inhibitors; 0.21% of 410,000 active; AID 624170; also: % is scaled to controls: 0 for no effect and ±100 for the full control effect
# Target sequence (O94925 whole entry, looked up): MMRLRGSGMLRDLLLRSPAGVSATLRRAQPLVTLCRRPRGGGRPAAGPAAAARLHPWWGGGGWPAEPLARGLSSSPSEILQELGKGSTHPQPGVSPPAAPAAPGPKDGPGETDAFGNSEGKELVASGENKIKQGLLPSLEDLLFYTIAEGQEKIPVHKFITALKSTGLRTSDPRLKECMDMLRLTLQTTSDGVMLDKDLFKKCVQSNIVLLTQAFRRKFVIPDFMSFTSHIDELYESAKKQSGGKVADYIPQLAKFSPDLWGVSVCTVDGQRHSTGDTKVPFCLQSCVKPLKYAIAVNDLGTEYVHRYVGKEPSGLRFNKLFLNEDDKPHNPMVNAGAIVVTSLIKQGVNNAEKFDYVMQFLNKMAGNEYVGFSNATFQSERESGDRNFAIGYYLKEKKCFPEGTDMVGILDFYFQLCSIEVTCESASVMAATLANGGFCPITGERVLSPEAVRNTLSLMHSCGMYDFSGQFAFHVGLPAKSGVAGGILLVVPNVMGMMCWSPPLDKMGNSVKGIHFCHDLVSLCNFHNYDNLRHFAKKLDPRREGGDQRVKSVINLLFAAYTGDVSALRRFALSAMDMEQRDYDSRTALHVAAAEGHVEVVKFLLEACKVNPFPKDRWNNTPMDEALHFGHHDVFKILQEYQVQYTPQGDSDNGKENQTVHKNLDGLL
#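 Assay buffer: 45 mM KH2PO4 pH 8.2, 0.02% Tween-20. hKGA acts on L-glutamine (1 mM solution added); product glutamate is reported by an oxidase/peroxidase Amplex Red coupling, with fluorescence taken at baseline and 30 min.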
# Active calls of the source: *; ? = inconclusive; / = no result given; [ ] = remark or other dose. Compounds with a hit are over-represented: about 2.4% of the library has one in this group of screens. Calls follow the shape of the dose curve; as a rule, active = well fitted curve in the direction sought with a large enough effect; inconclusive = small, poorly fitted or top-dose-only effect, or another doubt; inactive = no such curve, though single readings can be large; an effect the other way counts as inactive or inconclusive. Potency is read from the fitted curve at half-maximal effect.
SMILES,POLB inh,POLH inh,Pol kappa inh,APEX1 inh,POLI inh,GLS inh
COC(=O)c1c(NC(=O)C2CC=CCC2C(=O)O)sc(C(N)=O)c1C (stereo unspecified),3%,?,-17%,-4%,14µM*,10%
O=C1c2ccccc2C(=O)N1c1nccs1,/,-2%,-7%,/,-20%,1%
O=C(O)c1cccc(Cn2c(Cl)c(/C=N/NC(=O)c3cc4ccccc4cc3O)sc2=O)c1,11µM*,6.3µM*,32µM*,?,8.9µM*,0%
Cc1ccc(C(C(=O)NC2CCCCC2)N(Cc2ccco2)C(=O)C2COc3ccccc3O2)o1 (stereo unspecified),-6%,7%,-20%,-8%,6%,5%
CSc1ccccc1NC(=O)CN(C)CC(=O)Nc1ccc(Cl)cc1F,0%,-15%,-1%,2%,3%,12%
CCCCN(CC)CCCNC(=O)c1cc2c(-c3ccc(OC)c(OC)c3)nn(C)c2s1,3.5µM*,?,-23%,-37%,?,5%
COc1cccc(OCCCn2cc(/C=C3/C(=N)N4C=C(C)SC4=NC3=O)c3ccccc32)c1,-13%,-21%,-17%,-4%,-6%,1%
CCCCNc1nc(=S)[nH]c2cc(OC)c(OC)cc12,89µM*,-5%,-3%,-2%,5%,?
Cc1ccc(-c2ccc(CCC(=O)O)n2C(C)C)cc1,15%,-7%,3%,-2%,-11%,17%
COc1ccccc1/C=C/C=N/NC(=O)Cc1cccn1C,-13%,?,-12%,1%,50µM*,1%
O=C1C=C(O)CC(c2ccc(Cl)c(Cl)c2)C1 (stereo unspecified),-30%,8%,-3%,1%,8%,10%
Cc1ccccc1-c1nnn(CC(=O)Nc2sc3c(c2C#N)CCC(C(C)(C)C)C3)n1 (stereo unspecified),1%,-2%,0%,/,-9%,-9%
CC(=O)c1ccc(N2CCN(CC3CCCCC3)CC2)cc1,16%,-17%,-3%,24%,164%,5%
COc1ccc(-c2noc(-c3ccc(NC(C)c4ccccc4)c([N+](=O)[O-])c3)n2)cc1OC (stereo unspecified),32µM*,-18%,-10%,/,55%,4%
O=C(NCc1cccnc1)c1ccc(-c2cc3ccccc3oc2=O)cc1,?,-7%,-19%,3%,79µM*,1%
CCOC(=O)c1cnc(SC)nc1Sc1ccccc1,?,?,-3%,-5%,-1%,0%
O=C1CCCN1CCCNC(=S)Nc1ccc(Nc2ccccc2)cc1,4%,-14%,7%,4%,44%,18µM*
CCOC(=O)C1=NOC(CNC(=O)C2=NOC(CNC(=O)c3c(-c4ccccc4Cl)noc3C)C2)C1 (stereo unspecified),35%,-4%,-15%,0%,8%,1%
CN(Cc1ccco1)C(=O)c1ccc(OC2CCN(Cc3ccccn3)CC2)cc1,1%,-9%,-1%,43%,5%,-14%
Cc1ccc(-c2csc(NC(=O)c3ccc(Br)cc3)c2C(=O)O)cc1,20%,50µM*,1%,-6%,24%,4%
O=c1c2nncn2ccn1-c1ccc(F)c(F)c1,32µM*,-23%,-25%,/,-4%,-6%
S=C1NC2=C(CCC/C2=C\c2ccc(Cl)cc2)C(c2ccc(Cl)cc2)N1 (stereo unspecified),-19%,-13%,-6%,14%,171%,91%
CCCC(=O)Nc1ccc(C(=O)N/N=C/c2ccc([N+](=O)[O-])o2)cc1,45µM*,?,-10%,?,?,3%
COc1ccc2[nH]c3c(=O)n(Cc4ccc(C(=O)N5CCCC5)cc4)c(=S)[nH]c3c2c1,9%,1%,7%,7%,0%,10µM*
Cn1c(CC(=O)Nc2ccccc2)nnc1SCCOc1ccccc1,19%,-20%,-11%,0%,10%,-12%
SMILES,POLB inh,POLH inh,Pol kappa inh,APEX1 inh,POLI inh,GLS inh
Cc1cc(NC(=O)CCCn2cc([N+](=O)[O-])cn2)n(Cc2ccc(F)cc2)n1,25%,?,?,1%,79µM*,1%
COc1cc(/C=N/NC(N)=O)cc([N+](=O)[O-])c1O,?,50µM*,?,?,13%,0%
N#C/C(=C(/O)CCl)c1nc(-c2ccccc2)cs1,?,40µM*,-15%,11%,?,0%
CCOc1ccc(CCNC(=O)c2cc3c(s2)-c2ccccc2OC3)cc1OCC,32µM*,-9%,-3%,/,?,-12%
CC1=NN(c2ccccc2)C(=O)/C1=C/C=C/c1ccc(N(C)C)cc1,1%,-3%,14%,-5%,-4%,17%
COc1cccc(N2CCN(C(=O)CCS(=O)(=O)c3ccc4c(c3)oc(=O)n4C)CC2)c1,?,?,?,-10%,71µM*,16%
CCOC(=O)c1c(SCc2ccccc2)n[nH]c1N,12%,-4%,4%,17%,-26%,16%
CC1(C(=O)NCc2ccco2)Cc2c(-c3ccc(C(N)=O)cc3)ccnc2O1 (stereo unspecified),/,/,/,/,/,0%
CCOC(=O)C1=C(C)NC(=O)/C1=C\N(C)C,?,-12%,-10%,-3%,65%,-1%
O=[N+]([O-])c1ccc(Cl)c(-c2ccc(/C=N/c3c(-c4ccco4)nc4ccccn34)o2)c1,50µM*,-22%,-13%,5%,?,8%
Cc1c2ccccc2cc[n+]1CCCS(=O)(=O)[O-],-1%,-15%,6%,-2%,64%,-1%
COc1ccc(NC(=O)c2cc3ccccc3o2)cn1,8%,-6%,-4%,19%,11%,-1%
O=C(N[C@@H](Cc1ccccc1)C(=O)Nc1ccc(F)cc1)C1CCNCC1,7%,-6%,6%,-4%,32%,-19%
Cc1ccc2nc(-c3ccc(NC(=O)CN4CCN(C(=O)c5ccco5)CC4)cc3)sc2c1,32µM*,79µM*,45µM*,-4%,28µM*,8%
CCCn1c(N)c(N(CCOC)C(=O)c2cc(-c3ccco3)nc3ccccc23)c(=O)[nH]c1=O,45µM*,?,-38%,-4%,56µM*,-26%
O=S(=O)(Nc1ncnc2sc3c(c12)CCC3)c1cc(F)ccc1F,2%,-17%,-11%,18%,-3%,7%
COCCn1c(SCC(=O)Nc2sccc2C(N)=O)nnc1-c1ccncc1,2%,-13%,-27%,-2%,7%,11%
O=C(O)c1ccc(NC(CSCc2ccc(F)cc2)C(=O)O)c([N+](=O)[O-])c1 (stereo unspecified),3%,-1%,-15%,-2%,79µM*,28%
CS(=O)(=O)C1=NSC2=NC(=O)/C(=C\c3ccc(-c4ccccc4)o3)C(=N)N21,23%,/,/,15%,/,/
O=Nc1ccc(NOC(=O)c2ccccc2Br)cc1,79µM*,6%,-14%,6%,120%,0%

# Source: PubChem BioAssay (National Center for Advancing Translational Sciences (NCATS))
